# Results as given in PubChem BioAssay (NCI).
# The panel holds about 83,000 compounds, 20% with a hit somewhere; the sample as a whole holds those more often.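 Single-dose data. Exposure time 48 hours. Values below 10 considered active.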 A number with no mark means an inactive call. The source made the active and inactive calls.
# System: NCI-H460 lung
# Assay: NCI-60 one-dose screen, 48 h (100 = growth as untreated, 0 = no growth, -100 = all killed)
# Settings: 10 µM unless noted
# Procedure: Growth inhibition of the NCI-H460 human Non-Small Cell Lung tumor cell line is measured as a screen for anti-cancer activity. Cells are grown in 96 well plates and exposed to the test compound for 48 hours. Compounds are tested at a single concentration, which is 10^-5 M for most compounds. The reported endpoint is percent growth (GI% or GIPRCNT), where numbers from 0 - 100% represent growth inhibition, and numbers from -100% - 0 represent cell death. For example, a value of 40 represents 60% growth inhibition. A value of 0 means no net growth occurred over the course of the experiment. A value of -40 indicates 40% of cells at the beginning of the experiment died by the end of the experiment. A value of -100 means all cells are dead at the end of the experiment.
# NCI-60 Human Tumor Cell Lines Screen was performed using the standard one-dose NCI protocol, which is described in more detail at https://dtp.cancer.gov/discovery_development/nci-60/default.htm.
# Compounds with GIPRCNT values below 10 were considered active. Activity score was based on GIPRCNT using the following formula: […]
# Score is 0 for GIPRCNT values of 100 or above, 50 for GIPRCNT values of 0, and 100 for GIPRCNT values of -100.
row,Compound,growth
1,CN1CCN(c2ccc3nc(/N=C/c4ccc5sc(-c6ccc([N+](=O)[O-])cc6)nc5c4)sc3c2)CC1,103%
2,COc1cc(C2CC(c3ccc(Nc4nc(Nc5ccc(F)cc5)nc(Nc5ccc(Cl)cc5)n4)cc3)=NN2C(C)=O)cc(OC)c1OC (stereo not given),77.9%
3,O=C1NN(C(=O)c2ccc(O)cc2)C(c2ccccc2)=N/C1=C\c1cn(-c2ccccc2)nc1-c1ccccc1,100%
4,Cc1cc(C(c2ccccc2)c2ccccc2)ccc1NS(=O)(=O)c1ccccc1,93.2%
5,COc1ccc(C2CC(c3cnccn3)=NN2)cc1OC (stereo not given),108%
6,O=C1Nc2ccccc2SC1C1SC(=S)N(Cc2ccccc2)C1=O (stereo not given),106%
7,CCn1c(Sc2nnc(NC(=O)CSC(=S)N3CCCCC3)s2)nc2c1c(=O)n(C)c(=O)n2C,101%
8,C=C(C=O)C1CCC2(C(=O)O)CCC3(C)C(CCC4C5(C)CCC(O)C(C)(C)C5CCC43C)C12 (stereo not given),-12.8% (active)
9,C=C(CNCCc1ccc(O)cc1)[C@@H]1CC[C@]2(COC3CCCCO3)CC[C@]3(C)[C@H](CC[C@@H]4[C@@]5(C)CCC(NCCO)C(C)(C)[C@@H]5CC[C@]43C)[C@@H]12 (stereo not given in full),-79.9% (active)
10,Cc1ccc(C)c2c1C(=O)OC2=O,111%
11,COc1ccc(N=c2nc3sc4cc(Cl)ccc4n3c(N)c2C#N)cc1,102%
12,COc1cc(NC(=O)c2cccc(-c3cc(=O)c4c(O)c(OC)c(OC)cc4o3)c2)cc(OC)c1OC,53.8%
13,CCCCN1CCN(c2ccc3nc(-c4ccc5nc(-c6ccc(OCC)c(OCC)c6)[nH]c5c4)[nH]c3c2)CC1,-84.3% (active)
14,CC(C)c1ccc(NC(=O)Cc2ccc(Nc3ncnc4cc(-c5cnn(CCN(C)C)c5)ccc34)cc2)cc1,-90.5% [30 µM] (active)
15,N#Cc1c(N)nc2c(nnn2-c2cccc(C(F)(F)F)c2)c1N,95.9%
16,N#Cc1c(-c2ccc(C(F)(F)F)cc2)cc(N2CC(O)C2)n2c1nc1ccccc12,27.8%
17,CCN(CC)CCOc1ccc(/C(=C(\C)c2ccc(F)c(OC)c2)c2ccc(Cl)cc2)cc1,-54.2% (active)
18,COC1(CC[C@@H](C)COC2OC(CO)C(O)C(O)C2O)O[C@H]2C[C@H]3[C@@H]4CC=C5C[C@@H](OC6OC(CO)C(OC7OC(C)C(O)C(O)C7O)C(O)C6OC6OC(C)C(O)C(O)C6O)CC[C@]5(C)[C@H]4CC[C@]3(C)[C@H]2[C@@H]1C (stereo not given in full),-90.2% (active)
19,C#C[C@]1(O)CC[C@H]2[C@@H]3CC=C4c5sc(N=C(N)N)nc5CC[C@]4(C)[C@H]3CC[C@@]21C,-14.5% (active)
20,COc1ccc(-c2cc(-c3ccc(Nc4nc(Nc5ccccc5)nc(Nc5ccc(Cl)cc5)n4)cc3)nc(N)c2C#N)cc1,24.6%

row,Compound,growth
1,CCOc1cccnc1/C=N/NC(N)=S,19.9%
2,Nc1ccc(S(=O)(=O)Nc2ccsc2-c2nc(-c3ccccc3)no2)cc1,40.1%
3,Cc1cc(N(CCCNc2ccnc3cc(Cl)ccc23)Cc2ccccn2)nc(N2CCCC2)n1,66.4%
4,O=C1CC(c2ccc3c(c2)OCO3)Nc2cc3c(cc21)OCO3 (stereo not given),5.95% (active)
5,C=C1C(=O)O[C@H]2[C@H]1CC/C(COC(=O)/C=C\C(=O)NCc1ccc(Cn3c(=O)sn(-c4ccc(Cl)cc4)c3=O)cc1)=C\CC[C@@]1(C)O[C@@H]21,-73.2% (active)
6,CCOC(=O)c1cnn2c(-c3ccc(Cl)cc3)nc(NCc3ccccc3)nc12,78.1%
7,COc1cc(NC(=O)c2cccc(-c3cc(=O)c4c(OC)c(OC)c(OC)cc4o3)c2)cc(OC)c1OC,30%
8,O=C1CSC(c2ccccc2Cl)N1c1nnc(Cn2cnnc2)o1 (stereo not given),34.2%
9,C=C1C(=O)O[C@H]2[C@H]1CC/C(COC(=O)/C=C\C(=O)NCc1ccc(Cn3c(=O)sn(CCCI)c3=O)cc1)=C\CC[C@@]1(C)O[C@@H]21,-79.1% (active)
10,Oc1[nH]c2ccccc2c1/C=c1/cc2c(c(-c3ccc(F)cc3)n1)=Nc1ccccc1-2,-23.6% (active)
11,Cc1nc(Nc2ccc(NC(=S)Nc3ccccc3)cc2)nc2nc(Nc3ccc(S(=O)(=O)O)cc3)[nH]c(=O)c12,108%
12,O=C(/C=C/C12c3ccccc3C(c3ccccc31)C1C(=O)N(c3ccccc3)C(=O)C12)c1ccccc1 (stereo not given),-41.3% (active)
13,CN(C)c1ccc(C#Cc2c(F)cccc2Cl)cc1,98.9%
14,c1ccc(-c2oc3ccccc3c2-c2ccccc2)cc1,99.8%
15,CC(C)(C)Nc1c(-c2c3ccccc3cc3ccccc23)nc2ccccn12,77%
16,CCOC(=O)c1nnn(-c2ccccc2)c1C1=CN(C)CCC1,104%
17,COc1ccc(Nc2ncc(Br)c(NCCCNC(=O)C3CCC3)n2)cc1,19.4%
18,Cc1cc(=O)c2cc3nc(-c4cccnc4)oc3c(Br)c2o1,104%
19,Cc1ccc(NC(=O)C(Cl)Cl)cc1,102%
20,CCCCC1COc2cccc3c(SCC(=O)N(C)c4cccc(Cl)c4)cc[n+]1c23 (stereo not given),113%
